The values that follow come from PubChem BioAssay AID1347142 (National Center for Advancing Translational Sciences (NCATS), 2019).

Structures are written as SMILES. Records with an inconclusive call do not appear. The source made the active and inactive calls. Calls follow the shape of the dose curve; as a rule, active = well fitted inhibition curve with a large enough effect; inconclusive = small, poorly fitted or top-dose-only effect; inactive = no such curve, though single readings can be large or run the other way.
Also: nearly all actives have a fitted effect of over 80% in size.
For activity change, negative = inhibition in this document: 0% is about no effect.
Potency is read from the fitted curve at half-maximal effect.

Sequence of N-terminal Xaa-Pro-Lys N-methyltransferase 1 (Homo sapiens) (Q9BV86 whole entry, looked up): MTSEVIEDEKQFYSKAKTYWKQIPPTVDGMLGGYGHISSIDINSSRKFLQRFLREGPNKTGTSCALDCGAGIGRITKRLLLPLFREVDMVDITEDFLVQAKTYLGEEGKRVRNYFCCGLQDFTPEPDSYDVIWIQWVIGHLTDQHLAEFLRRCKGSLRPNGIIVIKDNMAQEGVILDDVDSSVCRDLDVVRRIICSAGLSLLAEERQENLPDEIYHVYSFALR

The assay addresses N-terminal Xaa-Pro-Lys N-methyltransferase 1 (Homo sapiens) (UniProt Q9BV86). The assay is described as follows: qHTS Assay for Inhibitors of N-terminal methyltransferase 1 (NTMT1): ThioGlo3 Assay Confirmatory Screen, Round 1. The conditions noted are these: NTMT1 SAHH-coupled ThioGlo3 fluorescence, 30 min; series mostly up to 56.8 µM; activity change, negative = inhibition: at the top concentration. The text has this:
Assay Submitter (PI): Rong Huang Ph.D, Purdue University, West Lafayette, IN 47907 The N-terminal methytransferase 1 is the first methyltransferase that methylates protein alpha-N-amines and plays an important role in regulating cell mitosis, chromatin interactions and DNA repair. It is observed to be over-expressed in various cancer patient tissues like malignant melanoma and colorectal cancer tissues. Knockdown of NTMT1 in cancer cells causes cell mitotic defects and enhances sensitivity to DNA damaging chemotherapeutics. […] These critical cellular processes in which NTMT1 is implicated, coupled with emerging links to cellular dysfunction, strengthen the inference that NTMT1 is a compelling novel anticancer target. Progress have been made in understanding the molecular properties of NTMT1 and the biological consequences of protein alpha-N-terminal methylation, but there are no specific small molecule probes available for NTMT1 to fully characterize its MTase activity. To address this unmet need, a panel of assay is created and established to enable quantitative high-throughput screening (qHTS) for novel, potent, and selective small molecule NTMT1 inhibitors. Two orthogonal qHTS that use different reagents (ThioGlo vs. MTaseGlo) are developed for primary robotic screening against the NCATS chemical library of more than 400,000 small molecules. Identified inhibitors are reacquired, validated, and further characterized. […] Early Translation Branch (ETB) National Center for Advancing Translational Sciences (NCATS) National Institute of Health (NIH)
Materials: NTMT1 enzyme, substrate SPKRIA, control peptide RCC1-6 is provided by the Huang laboratory. ThioGlo3 Assay: In brief, 125nM NTMT1 enzyme was dispensed into a 1536-well assay plate with Aurora Discovery BioRAPTR Flying Reagent Dispenser (FRD, Beckton-Dickenson). Compounds (at various concentration) or 1uM RCC1-6 (SPKRIA) control were transferred to the assay plate using the Kalypsys 1536-pintool apparatus. After 1 min of room temperature incubation, 1uL of substrate (100uM SAM, 10uM SAHH, 15uM ThioGlo3) was added to the wells bringing the final assay volume to 4uL. Initial (background) fluorescence readout (EX: 340nm, EM: 450nm) was then detected using the PerkinElmer ViewLux microplate imager and a final fluorescence readout was taken after 30 min of room temperature incubation. The data was normalized to the background fluorescence.
For orientation: qHTS replaces the single test concentration by a dilution series.
For `COc1cc2nc(N3CCCN(C)CC3)nc(N(C)C3CCN(C)CC3)c2cc1OC`, the Potency is 24.1 µM (active). Turning to `Nc1ncnc2c1ncn2[C@@H]1O[C@@H]2COP(O)(=S)O[C@H]2[C@H]1O` (stereo partly drawn), the “activity change, negative = inhibition” value is 14.1% (inactive). `Nc1ncnc2c1ncn2[C@@H]1O[C@H](COP(=O)(O)CP(=O)(O)O)[C@@H](O)[C@H]1O`: the “activity change, negative = inhibition” value was -1.6% (inactive).

`CCNC(=O)[C@H]1O[C@@H](n2cnc3c(N)ncnc32)[C@H](O)C1O` (stereo partly drawn): the “activity change, negative = inhibition” value was 22.9% (inactive). As for `CCN(CC)c1ncnc2c1ncn2[C@@H]1O[C@H](COP(=O)(O)OP(=O)(O)C(Br)(Br)P(=O)(O)O)[C@@H](O)[C@H]1O`, the “activity change, negative = inhibition” value is -7.79% (inactive). Still for that read-out and setting: the same measure for `Nc1ncnc2c1ncn2[C@@H]1O[C@H](COP(=O)(O)OP(=O)(O)OP(=O)(O)O)[C@H]2OC3(O[C@H]21)C([N+](=O)[O-])=CC(=[N+]([O-])[O-])C=C3[N+](=O)[O-]` (stereo partly drawn): 1.18% (inactive); for `Nc1ncnc2c1ncn2[C@@H]1O[C@@H]2CO[P@](=O)(S)O[C@H]2[C@H]1O`: -24.5% (inactive); for `Nc1ncnc2c1nc(Sc1ccc(Cl)cc1)n2[C@@H]1O[C@@H]2COP(O)(=S)O[C@H]2[C@H]1O` (stereo partly drawn): -0.802% (inactive).
